Assay outcomes (PubChem)
Giardia FBPA inh – qHTS Assay for Inhibitors of Fructose-1,6-bisphosphate Aldolase from Giardia Lamblia; A8B2U2; purified Giardia FBPA; Potency, µM (highest dose often 59.6 µM), for inactives: top-dose activity, negative = inhibition, actives largely listed as inhibitors; hit rate 0.71% among 290,000; also: potency is read from the fitted curve at half-maximal effect; % is scaled to controls: 0 for no effect and ±100 for the full control effect; nearly all actives have a fitted effect of over 55% in size
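40 nM FBPA preincubated 10 min at RT with compound (up to 57.5 uM final), then substrate plus GAPDH/TPI/NAD/arsenate coupling and diaphorase/resazurin added. Fluorescence read after 20 min at RT, 525/598 nm.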
Shiga inhibitor – A qHTS for Small Molecule Inhibitors of Shiga Toxin; Vero cells, Shiga toxin protein synthesis inhibition reporter; AID 2315, 2010; hit rate 9.2% among 290,000; inhibition, % at 38.7 µM; in the data active = inhibition mostly above about 28%, no sharp cut-off; inactive = mostly below about 43%; also: 0% is about no effect
CHX counter – Cycloheximide Counterscreen for Small Molecule Inhibitors of Shiga Toxin. cell reporter, cycloheximide protein synthesis inhibition counterscreen. max response, %. hit rate 12% among 300,000. AID 2314, 2010; in the data active = max response mostly above about 13%, no sharp cut-off; inactive = mostly below about 14%; also: read at 38.3 µM for the half of the compounds with a filed dose; 0% is about no effect
RE007 growth inh – qHTS Assay for Inhibitors of the HIV-1 protein Vpr | S. pombe RE007 Vpr strain, BacTiter-Glo ATP luminescence, 24 h | AID 651644, 2012 | hit rate 0.21% among 360,000 | Potency, µM (highest dose often 92.2 µM), inactives show at the top dose activity change, negative = less growth, actives largely listed as inhibitors; active = well fitted falling curve with a large enough effect; inconclusive = small, poorly fitted or top-dose-only effect; inactive = no such curve, though single readings can be large or run the other way; also: potency is read from the fitted curve at half-maximal effect; % is scaled to controls: 0 for no effect and ±100 for the full control effect; nearly all actives have a fitted effect of over 50% in size
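Fission yeast strain RE007, carrying one chromosomally integrated HIV-1 vpr copy, was seeded at OD 0.01 in PMG+AL medium with 23 nL pinned compound. After 24 h at 30 °C and 99% humidity, viability was read by BacTiter-Glo luminescence.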
LmPK inh – qHTS Assay for Inhibitors of Leishmania Mexicana Pyruvate Kinase (LmPK) | Q27686 | hit rate 0.37% among 290,000 | purified LmPK, Kinase-Glo ATP luminescence, 1 h | Potency, µM (highest dose often 57.5 µM), inactives show at the highest dose activity change, negative = inhibition, actives largely listed as inhibitors; also: potency is read from the fitted curve at half-maximal effect; % is scaled to controls: 0 for no effect and ±100 for the full control effect
Target sequence (Q27686 whole entry, looked up): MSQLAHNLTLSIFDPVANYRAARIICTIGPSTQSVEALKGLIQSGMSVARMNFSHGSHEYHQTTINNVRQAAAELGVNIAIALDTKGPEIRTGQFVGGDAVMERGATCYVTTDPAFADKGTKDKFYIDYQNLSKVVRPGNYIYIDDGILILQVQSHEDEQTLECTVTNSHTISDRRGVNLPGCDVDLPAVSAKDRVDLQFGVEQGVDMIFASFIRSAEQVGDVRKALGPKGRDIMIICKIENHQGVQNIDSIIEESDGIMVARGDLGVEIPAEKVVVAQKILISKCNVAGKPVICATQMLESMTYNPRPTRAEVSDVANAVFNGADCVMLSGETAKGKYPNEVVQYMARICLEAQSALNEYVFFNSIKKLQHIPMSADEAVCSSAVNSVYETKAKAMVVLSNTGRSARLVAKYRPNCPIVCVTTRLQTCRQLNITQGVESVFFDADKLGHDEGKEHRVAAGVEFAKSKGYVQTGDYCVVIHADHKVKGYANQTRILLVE
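Purified LmPK (0.1 nM) with 0.5 mM PEP and 0.1 mM ADP in imidazole buffer pH 7.2 with MgCl2/KCl, 1 h at room temperature. ATP formed was read by luciferase luminescence and normalized to no-enzyme and uninhibited controls.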
TbPYK inhibitor – qHTS of Trypanosoma Brucei Inhibitors; pyruvate kinase (Trypanosoma brucei), Q57TT1; TbPYK enzyme, Kinase-Glo Plus ATP luminescence, 45 min; Potency, µM (series often up to 76.8 µM), for the others: at the highest dose activity, negative = inhibition, actives largely listed as inhibitors; hit rate 0.12% among 410,000; also: potency is read from the fitted curve at half-maximal effect; % is scaled to controls: 0 for no effect and ±100 for the full control effect; nearly all actives have a fitted effect of over 50% in size
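T. brucei PYK with substrate was exposed to pin-transferred compounds across a concentration series, then started with 130 uM ADP (final). After 45 min at room temperature, Kinase-Glo Plus luminescence was read, normalized and curve-fitted.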
The depositor's hits bear a star. The full list was thinned out, with hits kept by preference. Unless noted, calls follow the shape of the dose curve; as a rule, active = well fitted curve in the direction sought with a large enough effect; inconclusive = small, poorly fitted or top-dose-only effect, or another doubt; inactive = no such curve, though single readings can be large; an effect the other way counts as inactive or inconclusive.

What do the screens show for `O=C(O)c1cccc(Nc2nc(-c3ccccc3)nc3ccccc23)c1`?
Giardia FBPA inh: -5.9%; Shiga inhibitor: 39.7*; CHX counter: 18.6*; RE007 growth inh: 3.3%; LmPK inh: -4.8%; TbPYK inhibitor: 0.2%

What do the screens show for `CCOc1ccc(C(=S)N2CCCC2)cc1`?
Giardia FBPA inh: -2.3%; Shiga inhibitor: 87.7*; CHX counter: 13.9*; RE007 growth inh: -12.0%; LmPK inh: -1.7%; TbPYK inhibitor: 6.4%

How did Cc1ccccc1NC(=S)Nc1cccc2cnccc12 do in these assays?
Giardia FBPA inh: 1.99µM*; Shiga inhibitor: 53.8*; CHX counter: 23.8*; RE007 growth inh: -16.2%; LmPK inh: 5.0%; TbPYK inhibitor: -11.1%

How did Cc1oc(CN2CCOCC2)cc1C(=O)O do in these assays?
Giardia FBPA inh: 1.5%; Shiga inhibitor: 13.0; CHX counter: -3.3; RE007 growth inh: 10.1%; LmPK inh: 1.0%; TbPYK inhibitor: -4.8%

Results for COc1ccc(Nc2ccc(OC)cc2)cc1 ?
Giardia FBPA inh: inconclusive; Shiga inhibitor: 86.6*; CHX counter: 45.6*; RE007 growth inh: -24.0%; LmPK inh: -12.5%; TbPYK inhibitor: 8.1%

What do the screens show for `Cc1ccc(-c2nc3ncccn3c2Nc2ccc3c(c2)OCO3)o1`?
Giardia FBPA inh: -8.5%; Shiga inhibitor: 10.5; CHX counter: 19.8*; RE007 growth inh: -2.4%; LmPK inh: 2.7%; TbPYK inhibitor: -18.1%

What do the screens show for `O=C(Nc1ccc2c(c1)OCO2)c1cc(-c2cccc(O)c2)on1`?
Giardia FBPA inh: -8.1%; Shiga inhibitor: 111.1*; CHX counter: 48.3*; RE007 growth inh: -14.6%; LmPK inh: -5.5%; TbPYK inhibitor: 4.2%

How did CCNC(=O)C/C(C)=N/NC(=O)C(=O)Nc1ccc(CC)cc1 do in these assays?
Giardia FBPA inh: 4.8%; Shiga inhibitor: 37.2; CHX counter: 25.8*; RE007 growth inh: 0.5%; LmPK inh: -0.2%; TbPYK inhibitor: 0.9%

How did CC(C)(C)C(=O)Nc1ccc(Cc2ccncc2)cc1 do in these assays?
RE007 growth inh: 6.2%; TbPYK inhibitor: 6.4%

Results for O=C(CNC(=O)c1ccc2c(c1)OCO2)NCCOc1ccc(Cl)cc1 ?
RE007 growth inh: 0.3%; TbPYK inhibitor: -1.5%

Results for COC(=O)c1c(N(S(C)(=O)=O)S(C)(=O)=O)sc2c1CCN(c1ncc(C(F)(F)F)cc1Cl)C2 ?
Giardia FBPA inh: -25.0%; Shiga inhibitor: 9.2; CHX counter: 6.6; RE007 growth inh: -0.6%; LmPK inh: 0.9%; TbPYK inhibitor: -4.6%

Results for O=C(NCCn1ccc2ccccc21)C1CCCCC1 ?
Giardia FBPA inh: 2.9%; Shiga inhibitor: 23.7*; CHX counter: 17.8*; RE007 growth inh: -11.9%; LmPK inh: 2.3%; TbPYK inhibitor: 3.5%

How did CCOP(=S)(OCC)Oc1ncn(-c2ccccc2)n1 do in these assays?
Giardia FBPA inh: -22.5%; Shiga inhibitor: 24.3; CHX counter: 26.4

What do the screens show for `Cc1ccccc1OCc1nnc2c3cnn(C)c3ncn12`?
Giardia FBPA inh: 1.6%; Shiga inhibitor: 73.7; CHX counter: 38.5*; RE007 growth inh: -5.8%; LmPK inh: -4.9%; TbPYK inhibitor: 7.4%

Results for CCc1ccccc1NC(=O)CN1CCN(CC(=O)Nc2ccc3c(c2)OC2(CCCCC2)O3)CC1 ?
RE007 growth inh: 1.0%; TbPYK inhibitor: -6.3%

How did CCc1ccccc1NC(=O)Cn1c(C(=O)OC)cc2oc(C)cc21 do in these assays?
TbPYK inhibitor: -3.4%

How did CC(=O)Nc1ccc(C(=O)N/N=C/c2cccnc2)cc1 do in these assays?
Giardia FBPA inh: 2.3%; Shiga inhibitor: -7.5; CHX counter: -2.1; RE007 growth inh: 10.4%; LmPK inh: -3.1%; TbPYK inhibitor: 2.4%

What do the screens show for `Cc1nc(-c2cccc(F)c2)sc1CCNC(=O)C(=O)Nc1ccc2c(c1)OCO2`?
TbPYK inhibitor: 2.3%

How did CCOC(=O)c1cc(-c2ccc(OC)cc2)nn1-c1ccccc1C(=O)O do in these assays?
Giardia FBPA inh: 1.7%; Shiga inhibitor: 14.2; CHX counter: -1.1; RE007 growth inh: 0.7%; LmPK inh: -2.2%; TbPYK inhibitor: 0.1%

Results for Cc1ccc(-c2nn(-c3ccccc3)cc2C(N)=O)o1 ?
Giardia FBPA inh: -1.2%; Shiga inhibitor: -4.4; CHX counter: 12.5; RE007 growth inh: 1.2%; LmPK inh: 1.3%; TbPYK inhibitor: -18.0%

How did O=C(Nc1ccc2ccccc2n1)c1ccccc1 do in these assays?
Giardia FBPA inh: -1.0%; Shiga inhibitor: 66.4*; CHX counter: 49.2*; RE007 growth inh: -25.2%; LmPK inh: -25.5%; TbPYK inhibitor: -11.4%

How did CCOC(=O)C1CCN(C2=C(NS(=O)(=O)c3ccc(Cl)cc3)C(=O)c3ccccc3C2=O)CC1 do in these assays?
Giardia FBPA inh: inconclusive; Shiga inhibitor: 11.1; CHX counter: -3.5; RE007 growth inh: -4.0%; LmPK inh: -28.1%; TbPYK inhibitor: -10.3%

Results for CCCn1nnc(NC(=O)COc2ccccc2Cl)n1 ?
Giardia FBPA inh: -0.9%; Shiga inhibitor: 61.9*; CHX counter: 24.3*; RE007 growth inh: 2.9%; LmPK inh: 3.0%; TbPYK inhibitor: -0.2%

How did CC(=O)Oc1ccc(C(=O)Nc2ccc3c(c2)OCCO3)cc1 do in these assays?
Giardia FBPA inh: -4.5%; CHX counter: 25.9*; RE007 growth inh: -7.5%; LmPK inh: inconclusive; TbPYK inhibitor: -5.0%

How did Cc1nc(NC(=O)c2cc3ccccc3o2)sc1C do in these assays?
Giardia FBPA inh: -10.0%; Shiga inhibitor: 45.5; CHX counter: 37.3*; RE007 growth inh: -11.0%; LmPK inh: -18.7%; TbPYK inhibitor: 1.7%

What do the screens show for `Cc1ccc(-n2cnc3cc(NCc4cccs4)ccc32)cc1`?
Giardia FBPA inh: -20.6%; Shiga inhibitor: 99.9*; CHX counter: 52.9*; RE007 growth inh: 22.4µM*; LmPK inh: 5.8%; TbPYK inhibitor: -13.2%

Results for CCOc1ccc(Nc2nc(N3CCCC3)nc(N3CCN(c4ccc(OC)cc4)CC3)n2)cc1 ?
Giardia FBPA inh: -2.8%; Shiga inhibitor: -11.7; CHX counter: -1.2; RE007 growth inh: -0.3%; LmPK inh: -0.1%; TbPYK inhibitor: -10.4%

Results for Cc1ccc(Nc2nc(=O)c3cccnc3s2)cc1 ?
Giardia FBPA inh: -24.8%; Shiga inhibitor: 71.7*; CHX counter: 26.1*; RE007 growth inh: -5.2%; LmPK inh: -5.3%; TbPYK inhibitor: 10.8%
